The full ranking holds about 33,000 sequences; the median of “E-score (-0.5 to 0.5)” is about -0.011, and the highest 2% start at about 0.28. Many of the other results were omitted from the sample, so the highest values are more common in it than they were.
biological target: T1, Gcr1 (UniProt P07261); assay: PBM E-score (8-mer binding enrichment) (E-score (-0.5 to 0.5)); higher = stronger / more preferred TF binding; conditions: protein concentration: 100 nM; construct: GST-full length
T1 sequence: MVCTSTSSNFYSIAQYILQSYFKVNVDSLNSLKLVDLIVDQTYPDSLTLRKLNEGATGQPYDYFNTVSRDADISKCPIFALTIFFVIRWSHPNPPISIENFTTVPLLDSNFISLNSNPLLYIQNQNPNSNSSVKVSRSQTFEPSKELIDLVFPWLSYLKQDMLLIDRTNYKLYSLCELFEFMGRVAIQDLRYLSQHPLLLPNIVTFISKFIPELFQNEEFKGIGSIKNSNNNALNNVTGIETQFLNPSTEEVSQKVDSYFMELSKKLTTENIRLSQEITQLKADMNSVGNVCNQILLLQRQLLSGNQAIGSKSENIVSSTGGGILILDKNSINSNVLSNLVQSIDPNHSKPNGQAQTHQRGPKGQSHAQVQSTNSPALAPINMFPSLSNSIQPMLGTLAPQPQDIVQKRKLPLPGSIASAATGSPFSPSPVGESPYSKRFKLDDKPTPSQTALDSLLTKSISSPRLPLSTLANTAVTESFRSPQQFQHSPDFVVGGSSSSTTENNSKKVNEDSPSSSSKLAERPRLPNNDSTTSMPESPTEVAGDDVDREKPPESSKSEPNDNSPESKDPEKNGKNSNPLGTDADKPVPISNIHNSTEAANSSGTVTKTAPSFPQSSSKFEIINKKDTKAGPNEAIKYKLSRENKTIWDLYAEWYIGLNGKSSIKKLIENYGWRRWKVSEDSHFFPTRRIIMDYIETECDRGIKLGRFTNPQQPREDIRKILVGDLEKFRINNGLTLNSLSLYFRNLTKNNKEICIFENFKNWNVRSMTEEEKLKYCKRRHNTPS
Experimental: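 Universal 'all 10-mer' protein binding microarrays (Agilent AMADID 015681) probed with GST-tagged S. cerevisiae TFs (full-length or DBD) made by in vitro transcription/translation (PURExpress), about 100-200 nM. Bound TF was detected with fluorescent anti-GST. Each ungapped 8-mer (which stands for itself and its reverse complement) is scored by the PBM enrichment score (E-score), a modified Wilcoxon-Mann-Whitney statistic from -0.5 to +0.5, computed with the Universal PBM Analysis Suite. Scale: above 0.35 generally sequence-specific binding.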

Sequence	PBM E-score
AGTTGCCA	0.134
AAGGTGCC	0.144
CTATCGCC	-0.00847
CCAGTAAG	0.222
TAAGCTAA	-0.153
AGAAGCCT	0.273
CTACAGGA	0.204
AATCGCAA	0.0343
AGTGCGCG	-0.037
TCAAAACA	0.0365
GCCTGTGA	0.0496
AGGAGTCC	0.303
AATTACAG	0.283
CAAGCAGC	0.324
ACCTCCAT	-0.24
GTTTATAA	0.129
CTGGACGC	0.412
AATGCTAC	-0.0602
AGACGAAT	0.0336
CCTCAGAC	-0.19
CAAGTGGA	0.181
AGGCTTCA	-0.0957
CCCCACAG	-0.0776
ATTTGCAC	0.0134
GTGCCCCA	-0.0431

Sequence	PBM E-score
TAGTGGAA	0.42
GTCCACAA	0.224
CATGCCTA	-0.112
AGATTCAG	0.117
AGGAACCT	0.38
GAAGTCAA	0.297
CGGCTACC	0.0369
TGAGCACA	-0.235
AGGCCGCC	0.292
GCAGGTAA	0.0517
ACACAAAA	0.141
GAAGCTCC	0.309
CCCGGTCC	-0.0935
ACAGTGGC	0.00948
CAGATTCG	0.037
ATAATGGG	0.326
CAGGACGC	0.412
TAGACCTA	-0.0537
CTGGAAGA	0.0722
AAAGCTGA	0.113
CTTCTATA	0.187
AGAAAAAC	0.134
TAATAGGA	0.278
GAATGGAA	0.225
GAGAACCC	-0.162

Sequence	PBM E-score
ACGGATTC	0.237
CGAGGGGC	0.0171
ACGGCTCG	-0.105
CGCCCCGA	-0.0435
CCCTTCCG	-0.286
AGCTGCCC	0.217
CGATGCCA	0.156
ACAGCAGA	-0.0557
AGCTTCAT	0.0447
GGAAACCC	0.106
ATACTGCA	0.0345
AGTGGAAC	0.364
AGATTCCA	0.426
CGGAATTC	0.242
GCTTCTAA	0.116
CGGCACCC	0.381
ACGCGCCA	0.196
ATTACAGA	0.053
AGGTTCGG	-0.0598
AGGCCTAG	-0.214
CGACATTA	0.306
CAGGGAGG	-0.257
TAGTATGA	0.0561
AGAAGAAC	0.13
CAAAATTC	0.306

Sequence	PBM E-score
CGGAGTCA	-0.00995
GGCTTCCC	0.433
AAGCTTCC	0.353
CTCAATAC	-0.00463
CCAGATCC	0.185
AGCAACCG	0.0554
ATGGAACC	0.294
CATTTAAA	0.287
AGGCTTCC	0.436
GGAACCAC	0.284
GCGGAAAC	-0.0701
GCGCCTAA	0.407
AGACCGAA	-0.18
ACGAGAGG	-0.238
CCTTCTCA	-0.156
AGGAGTCG	-0.069
GGAACCTA	0.401
GAGCAATA	0.0781
AGACGCCG	0.421
AACTTCGT	0.173
GATCCCAC	0.235
ATATGCAT	-0.0625
AGACGCCC	0.259
CGGAACCA	0.114
CAAGCTGC	0.149

Sequence	PBM E-score
CTCTGTTC	-0.0161
TATTTGGA	0.313
AACATCGC	-0.031
GCAGAGTA	-0.0213
AAGCGTCG	0.0188
CAGCTTCG	0.328
CGCGGCTC	0.117
GCGTATAA	0.353
ATTACTGA	-0.0681
TACCAGAA	0.34
ACACAATA	0.0111
ACGAAGCG	0.0293
ACGGTTGC	-0.264
CAAAGACC	0.00996
ATGGCCCG	-0.309
ACTCAACA	0.122
AACAGTGC	-0.142
ACGTCCAA	0.00712
CGCGCATC	0.252
GATTCGCC	0.0655
AATCCAAA	0.205
CTACGAAG	0.0785
AAAGCTAA	-0.0138
AAAATGCG	0.143
AAATGCTT	-0.208

Sequence	PBM E-score
AGTCTGCA	-0.179
AGGGAAAA	0.108
ACAGATTC	0.176
GGATTGAC	-0.0943
ATCAGCGG	0.00888
CCAGCTTC	0.333
GATCTGAA	-0.0028
AAGAAGCG	0.0955
GACCAGAA	0.131
CGGATTCA	-0.0182
CGGGACCA	0.00102
GCCAGCTA	-0.135
ATTAGACC	-0.13
AGGCTATC	-0.243
ACGCGTCA	-0.171
CTACCGTC	-0.0298
ATGTTGTC	-0.117
AACATGTG	0.141
AAATTTGC	0.109
AACTGATC	-0.114
CCGACCCA	-0.0324
GGAAGCGA	0.175
AAAGGGTG	-0.0719
CAGGCAGC	0.285
GGAACCCC	0.394

Sequence	PBM E-score
ATAGTGGA	0.376
CAGCTTCC	0.457
AAGAGGAT	0.0595
GCCACTCC	-0.045
CACGCTGC	0.236
CCCGAGAC	0.0132
ACGAAGCC	0.428
GAATCCAA	0.309
CCGAAGGC	-0.158
ACCAATGG	0.0385
CGCAGTTA	0.15
AGTGGAAG	0.442
GCGGTTCA	-0.231
CCAGATTC	0.326
CTAAACGA	-0.00769
CTGGATGC	0.425
AAGCACCT	0.106
CGGGTGCC	0.377
ACCCTGCG	-0.0486
CGGGCTTC	0.415
AGATGAGC	-0.102
CGGGTGTC	-0.116
CCCAGAAA	0.283
CGAACTAC	0.00469
ACCGTTAA	-0.119

Sequence	PBM E-score
GGAACGGA	-0.0468
ATTGGAAC	0.221
CTATCGAC	-0.0454
AGCTTCTA	0.297
GGGACCTA	0.0741
GTCCAAGA	0.149
AAAGTCTT	-0.247
GAGGGCGC	0.114
GTCAAGGA	0.0238
AGCACCAT	0.282
AAGGGGTC	-0.19
TCGCCGCA	0.0198
CCGTCCAA	0.13
CTACGCAG	0.0122
CCGGCTGA	-0.138
CCTATTTA	0.247
CGGCTGCC	0.376
CAAGCCAC	-0.124
ACACGCCA	-0.163
GGGCTCCA	0.318
AGGCACCG	0.04
TCTGCCCA	-0.249
ACTTCCAT	0.145
AAGGAAGC	0.452
AACATTCG	-0.0406

Sequence	PBM E-score
ACTTCTCG	-0.0046
AACCAGAA	0.281
CGAAATAG	0.131
CGTTCTAG	0.0647
CTTCAGGA	0.268
CCAGCCAC	0.0313
AATTCCAC	0.191
AATAGGAT	0.187
AACTGTGC	-0.181
AGTAGCAT	-0.0355
CTCTTCAA	0.00436
ATGTCTAA	-0.0649
GAGGAATA	-0.146
CGCAGCGC	0.15
CTGGATCA	-0.0687
CCCGAACA	-0.00034
GCGCTTCC	0.348
GATGGATA	0.0193
ATTGGAAG	0.363
GTGAGAAC	-0.0123
AGGACGAG	-0.073
ATTTTTGG	0.186
CCCAACGG	-0.0188
CGCTGCCA	0.185
CTTTTGAA	0.1

Sequence	PBM E-score
GCAGCTAC	0.267
TCCACTAA	0.418
ACAGCTCA	-0.146
AGATCTGG	0.00449
AAACCAGA	0.0613
TGTAGCAA	-0.0217
GAAGCCCA	0.368
CACTTCTA	0.00557
AAAACTGG	0.254
AGGATCCC	0.379
AAGTTTGG	0.179
GGGCGCTA	0.32
AACCAGTA	0.315
AATAGATC	-0.0063
CCGCAGCC	0.223
AAGAATCC	0.391
CCACCCTA	0.0045
GAGGCGCC	0.302
AGTCCTGG	0.0342
GCGGCGCC	0.324
CAGGGACC	0.0209
CGAAGCTA	0.198
ATCATCCG	-0.191
TATACGCA	0.285
ACGTATAA	0.132

Sequence	PBM E-score
GAGATCCA	0.174
ATTTAGGG	0.196
TGATGCCA	-0.0459
GCGCAGAC	-0.167
AGTAGCAA	0.111
AACACCCA	-0.0911
AAAGACTC	-0.195
AGCCCGCA	0.225
CAGTGGGC	-0.0102
TACAAGAA	0.379
CCAGCTTA	-0.0932
TAAGCCAA	0.0672
ACATCCCC	0.0757
CCGCCCGC	-0.0787
CACTGATC	-0.142
GGATTCAC	0.159
ACGCCCTA	0.178
ACAGGATA	0.177
GGATGCCA	0.454
AGATTTCG	0.113
AAGTGGTC	0.0307
CCCATAGC	-0.16
CACTGGAA	0.318
AATGGTGG	-0.00912
CACGCAGC	0.295

Sequence	PBM E-score
AATAGACA	-0.116
GCCTCTAA	0.265
GCCTCTCA	-0.0769
CGATAGAG	-0.0218
ACACGTGG	0.0635
AGGAACCA	0.203
ATGGCGCC	0.343
AACGCCTC	-0.0454
AGTCCGGA	0.0284
CGTAGTGA	-0.043
GGTATCGA	0.00098
CTCCACTC	0.022
CGCATCCC	0.319
ATGTGGTC	-0.0553
ACGACGCC	0.217
GCGCAGCC	0.292
GAAAACGC	-0.167
CTGCTACA	0.0929
AAAAGTAT	-0.0691
AGAGGATA	-0.0247
AGCAAACT	0.0882
ACTTCCTC	0.243
ATGATACG	0.107
TATGCTAA	-0.0329
GCTTCGTA	0.329

Sequence	PBM E-score
CGGGAAAC	0.191
GAAAGAGA	-0.038
CGAGCGGA	-0.113
GAATGCTA	-0.121
TAAGCGGA	-0.143
AGGCAACC	0.0186
CGGTGCCA	0.00263
GGGCACCC	0.321
GGTGTGAA	-0.0292
CGTTCCCC	-0.0544
GGGCACGA	0.0341
CGGGACCC	0.306
AAGCAACC	0.0616
CTGGTCGA	-0.3
GGGATCAC	-0.137
TACCGTAA	0.0593
CTAATTTA	0.291
ATACTGGC	0.161
TATCCTGA	0.156
CTGGGCAC	0.239
GAGTGGCA	-0.0587
CCTGCGTA	0.0119
ATAGTGAA	-0.116
GGGAACCA	0.314
CCGCCCAC	0.0451

Sequence	PBM E-score
ACAAGCAT	0.15
CCGGCAGG	-0.253
TACCAGCA	0.0312
AGAGCCAA	-0.13
CGCTCGAC	-0.094
AATGCTAA	0.206
GTTTGGAA	0.202
AATGGAAT	0.301
ACCAACCA	0.0293
GCGCATCA	0.0737
CTTCCGAC	-0.00712
GGCGTCTA	0.342
AGTCTCCA	0.0915
GGCACCAC	0.249
CGGCGCCG	0.113
ACAGGATG	0.372
GGGGGAGA	-0.233
CTGGCAGA	0.0263
ACGTTCTC	-0.172
AGGGGAAA	0.0362

From the supplement of paper PMC3334620
